PubChem BioAssay AID1851 (National Center for Advancing Translational Sciences (NCATS), 2009)
The campaign covered roughly 16,000 compounds. About 5,800 (36%) were called active. Another 23% or so got no clear call; they are omitted. Calls follow the shape of the dose curve; as a rule, active = well fitted curve in the direction sought with a large enough effect; inconclusive = small, poorly fitted or top-dose-only effect, or effect the other way; inactive = no such curve, though single readings can be large or run the other way. This is one part of the list.

biological target: Cytochrome P450 2C19 (Homo sapiens) (UniProt P33261); assay: Cytochrome panel assay with activity outcomes; conditions: recombinant CYP, pro-luciferin dealkylation, luminescence, p450-cyp2c19; series mostly up to 57.1 µM; activity, negative = inhibition: at the top concentration
% is scaled to controls: 0 for no effect and ±100 for the full control effect.

Cytochrome P450 2C19 (Homo sapiens), sequence (P33261 whole entry, looked up): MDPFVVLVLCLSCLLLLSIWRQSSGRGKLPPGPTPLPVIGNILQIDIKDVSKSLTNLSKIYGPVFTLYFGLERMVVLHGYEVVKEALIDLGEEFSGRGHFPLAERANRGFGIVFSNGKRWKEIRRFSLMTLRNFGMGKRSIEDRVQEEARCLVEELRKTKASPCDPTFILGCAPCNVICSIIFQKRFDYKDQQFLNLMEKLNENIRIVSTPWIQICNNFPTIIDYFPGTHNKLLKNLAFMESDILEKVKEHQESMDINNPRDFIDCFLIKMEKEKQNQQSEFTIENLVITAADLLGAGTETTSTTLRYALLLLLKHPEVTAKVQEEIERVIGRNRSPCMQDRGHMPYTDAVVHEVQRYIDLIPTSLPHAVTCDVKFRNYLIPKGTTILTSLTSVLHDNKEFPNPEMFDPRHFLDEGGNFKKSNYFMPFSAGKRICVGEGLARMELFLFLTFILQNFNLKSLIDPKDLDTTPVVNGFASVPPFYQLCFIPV

COc1ccc(C(N)=O)cc1NC(=O)c1cccc(F)c1 was tested. Which “activity, negative = inhibition” value did it give?
Its value is -0.928% (inactive).

For Cc1cccc(Oc2ncnc3onc(C)c23)c1C, which AC50 is on record?
Its AC50 is 5.01 µM (active).

For O=C(NCCCN1CCCCCC1)[C@@H](c1ccccc1)C1CCCCC1, which “activity, negative = inhibition” value is on record?
The value was -22.4% (inactive).

How did the AC50 turn out when Cc1ccc(-n2nc3c(c2NC(=O)c2cccs2)CSC3)cc1 was run?
The AC50 was 7.94 µM (active).

With CN1CCN(c2ncnc3ccc(-c4ccccc4C#N)cc23)CC1 as the compound, how does the AC50 read?
Its AC50 is “inactive”.

With Cc1nn(C)c(C)c1CNC(=O)c1cnn2c1NC(c1ccccc1)CC2C(F)(F)F (stereo unspecified) as the compound, how does the “activity, negative = inhibition” value read?
The value was -29.2% (inactive).

For CN(CCC#N)C(=O)c1ccc(CNS(=O)(=O)c2ccc(F)cc2)cc1, which AC50 is on record?
The AC50 was 17.8 µM (active).

COc1ccc(-c2c(C)oc3c(CN4CCN(CCO)CC4)c(O)ccc3c2=O)cc1OC was tested. Which “activity, negative = inhibition” value did it give?
Its value is -21.7% (inactive).

With CN(C)c1ccc(-c2nc(NCCc3cnc[nH]3)c3ccccc3n2)cc1 as the compound, how does the AC50 read?
The AC50 was 1.58 µM (active).

OC[C@@H]1O[C@@H](N2CCN([C@@H]3O[C@@H](CO)[C@@H](O)[C@H](O)[C@H]3O)CC2)[C@@H](O)[C@H](O)[C@H]1O was tested. Which activity, negative = inhibition did it give?
The activity, negative = inhibition was 29.2% [at 11.4 µM] (inactive).

CCCN1C(=O)/C(=C/c2ccc(C)s2)SC1=Nc1ccc(OC)cc1 was tested. Which AC50 did it give?
Its AC50 is 11.2 µM (active).

Cc1ccc2nc(SCC(=O)NCc3cccs3)c(C#N)cc2c1 was tested. Which “activity, negative = inhibition” value did it give?
Its value is 13.8% (inactive).

With Nc1nc(NCc2ccccc2)nc(Nc2cccc(F)c2)c1[N+](=O)[O-] as the compound, how does the “activity, negative = inhibition” value read?
Its value is -3.88% (inactive).

For COC(=O)c1cnn(C(=O)c2cc(OC)ccc2Br)c1N, which AC50 is on record?
The AC50 was 20 µM (active).

With CC[C@](N)(C(=O)O)C(C)C as the compound, how does the activity, negative = inhibition read?
Its activity, negative = inhibition is 31.3% [at 11.4 µM] (inactive).

For Nc1ccc(S(=O)(=O)NCCS(=O)(=O)O)cc1, which activity, negative = inhibition is on record?
The activity, negative = inhibition was 22.1% [at 11.4 µM] (inactive).

Which AC50 does the source give for CON(c1nc(N(C)C)nc(N(C)C)n1)S(=O)(=O)c1ccccc1Cl here?
The AC50 was 4.47 µM (active).

Which AC50 does the source give for CCOC(=O)c1c(C)c(C(=O)N2CCCCCC2)c(C)n1C here?
The AC50 was 7.08 µM (active).

How did the AC50 turn out when c1cc(CNCCCN2CCOCC2)ccn1 was run?
Its AC50 is 7.94 µM (active).

With O=C(O)C[n+]1ccccc1 as the compound, how does the activity, negative = inhibition read?
Its activity, negative = inhibition is -3.69% [at 11.4 µM] (inactive).

With Cc1cnc(CNc2ncncc2-c2ccoc2)cn1 as the compound, how does the “activity, negative = inhibition” value read?
The value was -27.2% (inactive).

For O=C(Cc1ccccc1)N/N=C/c1cc(Br)c(Br)o1, which AC50 is on record?
The AC50 was 8.91 µM (active).

How did the AC50 turn out when CS/C(N)=N/N=C/c1ccc([N+](=O)[O-])cc1 was run?
Its AC50 is 14.1 µM (active).

With CC[C@]1(O)C[C@@H]2CN(CCc3c([nH]c4ccccc34)[C@](C(=O)OC)(c3cc4c(cc3OC)N(C)[C@H]3[C@](O)(C(=O)OC)[C@@H](C(=O)OC)[C@@]5(CC)C=CCN6CC[C@@]43[C@@H]65)C2)C1 as the compound, how does the “activity, negative = inhibition” value read?
The value was -25.1% (inactive).

COc1ccc(-c2nc3cnc(N(C)C)nc3n(Cc3cccs3)c2=O)cc1 was tested. Which “activity, negative = inhibition” value did it give?
Its value is -8.82% (inactive).

How did the “activity, negative = inhibition” value turn out when COc1ccc(C(=O)c2c[nH]c(C(=O)NCc3cccs3)c2)cc1 was run?
Its value is -28.9% (inactive).
